Measurements from PubChem BioAssay (NCATS).
Records with an inconclusive call do not appear. A call without a number means that no potency is given here. The source made the active and inactive calls. Calls come from the whole dose curve; as a rule, active = well fitted curve in the direction sought with a large enough effect; inconclusive = small, poorly fitted or top-dose-only effect, or another doubt; inactive = no such curve, though single readings can be large; an effect the other way counts as inactive or inconclusive.

assay: qHTS of pediatric cancer cell lines to identify multiple opportunities for drug repurposing: Primary screen for RD cells (AID 1347104); settings: RD rhabdomyosarcoma viability, CellTiter-Glo luminescence, 48 h; series mostly up to 46 µM; note: nearly all actives have a fitted effect of over 55% in size
In short: (§1)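 ATP-based luminescence (CellTiter-Glo) quantifies viability after a 48-hour exposure. Compounds are dosed across 8 or 11 final concentrations; DMSO and 2.3 µM bortezomib serve as controls.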

Compound | Potency
c1ccc(CNCCNCc2ccccc2)cc1 | inactive
OC[C@H]1O[C@H](O[C@]2(CCl)O[C@H](CCl)[C@@H](O)[C@@H]2O)[C@H](O)[C@@H](O)[C@H]1Cl | inactive
O=C1OC2(c3ccc(O)cc3Oc3cc(O)ccc32)c2ccccc21 | inactive
C[C@]12CC[C@@H]3c4ccc(O)cc4CC[C@H]3[C@@H]1C[C@@H](O)[C@@H]2O | inactive
NCCC(O)(P(=O)(O)O)P(=O)(O)O | inactive

assay: qHTS of pediatric cancer cell lines to identify multiple opportunities for drug repurposing: Primary screen for MG 63 (6-TG R) cells (AID 1347105); settings: MG 63 (6-TG R) viability, CellTiter-Glo, 48 h; series mostly up to 46 µM; note: nearly all actives have a fitted effect of over 50% in size; note: potency is the fitted concentration of half-maximal effect
In short: as §1

Compound | Potency
CNC(=O)CN(CCN(CCN(CC(=O)[O-])CC(=O)NC)CC(=O)[O-])CC(=O)[O-].O.[Gd+3] | inactive
OC(CCN1CCCCC1)(c1ccccc1)c1ccccc1 | inactive
COc1cc2c(cc1OC)[C@@H]1CC(=O)[C@@H](CC(C)C)CN1CC2 | inactive
CC1(C)O[C@@H]2C[C@H]3[C@@H]4CCC5=CC(=O)CC[C@]5(C)[C@@]4(F)[C@@H](O)C[C@]3(C)[C@]2(C(=O)CCl)O1 | inactive
CCCC(=O)O[C@]1(C(=O)CO)CC[C@H]2[C@@H]3CCC4=CC(=O)CC[C@]4(C)[C@H]3[C@@H](O)C[C@@]21C | inactive
C[C@]12CC[C@H]3[C@@H](CCC4=CC(=O)CC[C@@]43C)[C@@H]1CC[C@@H]2C(=O)CO | inactive
C[C@@H]1C[C@H]2[C@@H]3CCC4=CC(=O)C=C[C@]4(C)[C@@]3(F)[C@@H](O)C[C@]2(C)[C@H]1C(=O)CO | inactive
C[C@@H]1C[C@H]2[C@@H]3C[C@H](F)C4=CC(=O)C(Cl)=C[C@]4(C)[C@@]3(F)[C@@H](O)C[C@]2(C)[C@@]1(O)C(=O)CO | inactive
CC(=O)[C@H]1CC[C@H]2[C@@H]3C[C@H](C)C4=CC(=O)CC[C@]4(C)[C@H]3[C@@H](O)C[C@]12C | inactive
O=C(OCC(O)CO)c1ccccc1Nc1ccnc2cc(Cl)ccc12 (configuration not stated) | inactive
CC(=O)Oc1ccc(C(c2ccc(OC(C)=O)cc2)c2ccccn2)cc1 | 211 nM (active)
O=C(COc1ccc(Cl)cc1)N1CCN(Cc2ccc3c(c2)OCO3)CC1 | inactive
COc1cc(C(=S)N2CCOCC2)cc(OC)c1OC | inactive
CCCCC(=O)O[C@]1(C(=O)CO)CC[C@H]2[C@@H]3CCC4=CC(=O)CC[C@]4(C)[C@H]3[C@@H](O)C[C@@]21C | inactive
CCN(CC)CCOC(=O)C(c1ccccc1)C1CCCCC1 (configuration not stated) | inactive
O=C(CCCN1CCC(O)(c2ccc(Br)cc2)CC1)c1ccc(F)cc1 | inactive
NC(CS)C(=O)O (configuration not stated) | inactive
Cc1c(F)c(N2CCNC(C)C2)cc2c1c(=O)c(C(=O)O)cn2C1CC1 (configuration not stated) | inactive
CC(=O)OCC(=O)[C@@]1(O)CC[C@H]2[C@@H]3CCC4=CC(=O)C=C[C@]4(C)[C@H]3[C@@H](O)C[C@@]21C | inactive

Compound | Potency
CCCCCCCCCCCCCCNCCO | inactive
CC1(C)O[C@@H]2C[C@H]3[C@@H]4C[C@H](F)C5=CC(=O)CC[C@]5(C)[C@H]4[C@@H](O)C[C@]3(C)[C@]2(C(=O)CO)O1 | inactive
CC(C)(CO)[C@@H](O)C(=O)NCCCO | inactive
CCN(CC)C(=O)N1CCN(C)CC1 | inactive
NC(CO)(CO)CO | inactive
NCCCC[C@H](N[C@@H](CCc1ccccc1)C(=O)O)C(=O)N1CCC[C@H]1C(=O)O | inactive
O=C(O)CNC(=O)c1ccccc1 | inactive
Cc1nc2n(c(=O)c1CCN1CCC(c3noc4cc(F)ccc34)CC1)CCC[C@H]2O | inactive
O=c1[nH]c(=O)n([C@H]2C[C@H](O)[C@@H](CO)O2)cc1C(F)(F)F | inactive
CC(Cc1ccccc1)(NC(=O)CN)c1ccccc1 (configuration not stated) | inactive
OCc1ccccc1O | inactive
CO/N=C1\CN(c2nc3c(cc2F)c(=O)c(C(=O)O)cn3C2CC2)CC1CN (configuration not stated) | inactive
C[C@]12CCC(=O)C=C1[C@@H]1C[C@@H]1[C@H]1[C@@H]3[C@@H]4C[C@@H]4[C@@]4(CCC(=O)O4)[C@@]3(C)CC[C@@H]12 | inactive
c1ccc(CNCCNCc2ccccc2)cc1 | inactive
OC[C@H]1O[C@H](O[C@]2(CCl)O[C@H](CCl)[C@@H](O)[C@@H]2O)[C@H](O)[C@@H](O)[C@H]1Cl | inactive
O=C1OC2(c3ccc(O)cc3Oc3cc(O)ccc32)c2ccccc21 | inactive
C[C@]12CC[C@@H]3c4ccc(O)cc4CC[C@H]3[C@@H]1C[C@@H](O)[C@@H]2O | inactive
NCCC(O)(P(=O)(O)O)P(=O)(O)O | inactive
